Assay results: the supplement of paper PMC6897291
Counter-ions that a name gives are not always drawn.

Legend:
[1] = tested on: U-2932; experiment: growth inhibition by drug alone (1 - RLU/untreated control) (fraction); higher = stronger inhibition; settings: 177Lu-lilotomab satetraxetan 0 ug/ml
How it was run: (§1)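 Compound doses on the pre-printed Selleck Cambridge Cancer Compound library plates were 10/100 nM for RIVA cells and 10/1,000 nM for U-2932 cells, seeded at 3,000 cells/well. Before seeding, cells were washed after 18 h with or without a radiolabelled anti-CD37 antibody conjugate (~600 MBq/mg; 0.5 µg/ml RIVA, 1 µg/ml U-2932). Growth inhibition was derived from RealTime-Glo luminescence relative to untreated no-drug control wells. Readings were taken daily starting on day 3, each after 1 h at 37°C, and each well's RLU was divided by the mean of 48 such wells per plate and subtracted from 1.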

[2] = tested on: RIVA; experiment: as above; settings: 177Lu-lilotomab satetraxetan 0 ug/ml
How it was run: as §1

[3] = tested on: U-2932; experiment: growth inhibition by drug plus 177Lu-lilotomab satetraxetan (1 - RLU/untreated control) (fraction); higher = stronger inhibition; settings: 177Lu-lilotomab satetraxetan 1 ug/ml
How it was run: as §1

[4] = tested on: RIVA; experiment: as above; settings: 177Lu-lilotomab satetraxetan 0.5 ug/ml
How it was run: as §1

Structure (SMILES)	growth inhibition by drug alone ([1]; 10 nM, time (day): 3)	growth inhibition by drug alone ([1]; 10 nM, time (day): 4)	growth inhibition by drug alone ([1]; 10 nM, time (day): 5)	growth inhibition by drug alone ([1]; 10 nM, time (day): 6)	growth inhibition by drug alone ([1]; 1000 nM, time (day): 3)	growth inhibition by drug alone ([1]; 1000 nM, time (day): 4)	growth inhibition by drug alone ([1]; 1000 nM, time (day): 5)	growth inhibition by drug alone ([1]; 1000 nM, time (day): 6)	growth inhibition by drug alone ([2]; 10 nM, time (day): 3)	growth inhibition by drug alone ([2]; 10 nM, time (day): 4)	growth inhibition by drug alone ([2]; 10 nM, time (day): 5)	growth inhibition by drug alone ([2]; 10 nM, time (day): 6)	growth inhibition by drug alone ([2]; 100 nM, time (day): 3)	growth inhibition by drug alone ([2]; 100 nM, time (day): 4)	growth inhibition by drug alone ([2]; 100 nM, time (day): 5)	growth inhibition by drug alone ([2]; 100 nM, time (day): 6)	growth inhibition by drug plus 177Lu-lilotomab satetraxetan ([3]; 10 nM, time (day): 3)	growth inhibition by drug plus 177Lu-lilotomab satetraxetan ([3]; 10 nM, time (day): 4)	growth inhibition by drug plus 177Lu-lilotomab satetraxetan ([3]; 10 nM, time (day): 5)	growth inhibition by drug plus 177Lu-lilotomab satetraxetan ([3]; 10 nM, time (day): 6)	growth inhibition by drug plus 177Lu-lilotomab satetraxetan ([3]; 1000 nM, time (day): 3)	growth inhibition by drug plus 177Lu-lilotomab satetraxetan ([3]; 1000 nM, time (day): 4)	growth inhibition by drug plus 177Lu-lilotomab satetraxetan ([3]; 1000 nM, time (day): 5)	growth inhibition by drug plus 177Lu-lilotomab satetraxetan ([3]; 1000 nM, time (day): 6)	growth inhibition by drug plus 177Lu-lilotomab satetraxetan ([4]; 10 nM, time (day): 3)	growth inhibition by drug plus 177Lu-lilotomab satetraxetan ([4]; 10 nM, time (day): 4)	growth inhibition by drug plus 177Lu-lilotomab satetraxetan ([4]; 10 nM, time (day): 5)	growth inhibition by drug plus 177Lu-lilotomab satetraxetan ([4]; 10 nM, time (day): 6)	growth inhibition by drug plus 177Lu-lilotomab satetraxetan ([4]; 100 nM, time (day): 3)	growth inhibition by drug plus 177Lu-lilotomab satetraxetan ([4]; 100 nM, time (day): 4)	growth inhibition by drug plus 177Lu-lilotomab satetraxetan ([4]; 100 nM, time (day): 5)	growth inhibition by drug plus 177Lu-lilotomab satetraxetan ([4]; 100 nM, time (day): 6)
O=C(O)CCc1ccc(NCc2cccc(Oc3ccccc3)c2)cc1	-0.00379	-0.0257	-0.0189	-0.0582	-0.0179	-0.0506	-0.13	-0.129	-0.138	-0.183	-0.212	-0.37	-0.259	-0.306	-0.351	-0.547	-0.0541	0.038	0.0596	0.0671	-0.0069	0.0299	0.0402	0.126	0.476	0.546	0.562	0.557	0.432	0.527	0.552	0.561
COc1cccc2c1C(=O)c1c(O)c3c(c(O)c1C2=O)C[C@@](O)(C(C)=O)C[C@@H]3O[C@H]1C[C@H](N)[C@H](O)[C@H](C)O1 [Daunorubicin HCl (Daunomycin HCl)]	0.144	0.147	0.0841	0.0306	0.971	0.975	0.98	0.983	0.109	0.134	0.15	0.0495	0.569	0.743	0.857	0.915	0.21	0.265	0.341	0.415	0.978	0.982	0.984	0.987	0.833	0.844	0.868	0.902	0.87	0.915	0.94	0.96
N#Cc1ccc(C(c2ccc(C#N)cc2)n2cncn2)cc1 [Letrozole]	-0.0916	-0.0615	-0.0521	0.00419	-0.0775	-0.0542	-0.0553	-0.0728	-0.194	-0.245	-0.249	-0.307	-0.0878	-0.169	-0.207	-0.242	-0.121	-0.0795	-0.0651	0.00121	-0.131	-0.067	-0.0375	0.0441	0.418	0.498	0.524	0.535	0.319	0.397	0.409	0.401
CCC(C)(C)C(=O)O[C@H]1C[C@@H](C)C=C2C=C[C@H](C)[C@H](CC[C@@H]3C[C@@H](O)CC(=O)O3)[C@H]21 [Simvastatin (Zocor)]	-0.0841	-0.0759	-0.00492	0.136	-0.019	-0.0256	-0.0695	-0.0808	-0.198	-0.217	-0.225	-0.276	-0.024	-0.0809	-0.115	-0.175	-0.0665	-0.0212	-0.00846	0.124	-0.0261	-0.0186	-0.0188	0.0898	0.493	0.554	0.575	0.582	0.469	0.494		
